Screens (PubChem BioAssay)
Rows were chosen to be rich in hits. Some 21% of all compounds tested hit in one or more screens of this group.
CHX counter = counter-screen for Shiga toxin inhibitors: cycloheximide protein synthesis inhibition; cell reporter, cycloheximide protein synthesis inhibition counterscreen; max response, %; 12% of 300,000 active; AID 2314; in the data active = max response mostly above about 13%, no sharp cut-off; inactive = mostly below about 14%; also: read at 38.3 µM for the half of the compounds with a filed dose; 0% is about no effect
HCV inh = HCV inhibition | Huh7.5.1 HCVcc-Cre infection, luciferase reporter, 44 h | Potency, µM (top dose mostly 41.8 µM), inactives show at the top dose activity change, negative = inhibition, actives largely listed as inhibitors | 3.4% of 340,000 active; also: potency is read from the fitted curve at half-maximal effect; % is scaled to controls: 0 for no effect and ±100 for the full control effect
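Luciferase read-out (15 sec integration) after a 15 min room-temperature substrate step quantifies HCVcc-Cre infection. Cells, 1,000 per well, had compound added 4 h post-plating, then virus at ~0.5 moi, and were cultured 44 h.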
Shiga toxin inh = inhibitors of Shiga toxin in Vero cells. Vero cells, Shiga toxin protein synthesis inhibition reporter. inhibition, % at 38.7 µM. 9.2% of 290,000 active. AID 2315; in the data active = inhibition mostly above about 28%, no sharp cut-off; inactive = mostly below about 43%; also: 0% is about no effect
Pf growth 48h = inhibits P. falciparum growth in the first generation, 48 h. P. falciparum luciferase growth in erythrocytes, 48 h. Potency, µM (doses to about 28.7 µM), without a hit: at the highest dose activity change, negative = inhibition, most hits filed as inhibitors. 5.9% of 310,000 active; also: potency is read from the fitted curve at half-maximal effect; % is scaled to controls: 0 for no effect and ±100 for the full control effect
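Luciferase-expressing parasites in RBCs, 2% Hct / 0.1% parasitemia final; RPMI 1640 + 0.5% Albumax; 37 C, 5% CO2, one generation; luminescence read-out, lower signal = inhibition.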
HCMV inh = inhibitors of human cytomegalovirus. HFF cells, HCMV-luciferase reporter, 72 h; active compounds read low. activity change, negative = inhibition, % at 57.5 µM. 4.5% of 410,000 active; in the data active = activity change below about -60%; inconclusive = no clear call, values can overlap the other calls; inactive = above about -39%; also: % is scaled to controls: 0 for no effect and ±100 for the full control effect
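Cell-based, HFFs, 1000 cells/well, 16 h 37C; cpds in DMSO + HCMV-luc, MOI 1 PFU/cell; 72 h 37C; OneGlo luminescence after 5 min RT; norm. to buffer vs Salinomycin 10uM.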
Pf growth 96h = P. falciparum growth inhibition at 96 hours. 6.9% of 320,000 active. Potency, µM (doses to about 28.7 µM), for the others: top-dose activity change, negative = inhibition, actives largely listed as inhibitors. P. falciparum luciferase reporter growth, 96 h; also: potency is read from the fitted curve at half-maximal effect; % is scaled to controls: 0 for no effect and ±100 for the full control effect
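Plates of compound plus infected erythrocytes (2% hematocrit, 0.05% parasitemia final) incubate 96 hours, 37 C, 5% CO2. Detection reagent added; reduced luminescence from the parasites' luciferase reporter flags inhibition.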
Numbers without * were called inactive; [ ] = dose if it differs, or a comment. Unless noted, calls follow the shape of the dose curve; as a rule, active = well fitted inhibition curve with a large enough effect; inconclusive = small, poorly fitted or top-dose-only effect, or another doubt; inactive = no such curve, though single readings can be large or run the other way.

For Cc1cc2nc(-c3cccc(NC(=O)COc4ccc(C(C)C)cc4)c3)oc2cc1C the results were HCMV inh 89.
Cc1ccc(NS(=O)(=O)c2ccc(C)c(NC(=O)c3ccc(S(=O)(=O)N4CCCCCC4)cc3)c2)c(C)c1 was read as HCMV inh -64*.
`CN(C)CCC(=O)N1c2ccccc2Sc2ccc(Cl)cc21` gave CHX counter -8, HCV inh 6.3µM*, Shiga toxin inh -6, Pf growth 48h inconclusive, HCMV inh inconclusive and Pf growth 96h 16%.
CCOc1ccccc1NC(=O)C(c1ccccc1)N1CCN(CC(=O)N2CCCC2)CC1 (configuration not stated) was read as HCV inh -4% and HCMV inh 0.
`Cc1ccc(-n2ncc3c2CCCC3NC(=O)c2ocnc2C)cc1C` (configuration not stated) gave CHX counter 5, HCV inh inconclusive, Shiga toxin inh -10, Pf growth 48h -16%, HCMV inh -89* and Pf growth 96h 31%.
For CCc1nnc(NC(=O)CSc2nccn2-c2ccccc2)s1 the results were CHX counter -4, HCV inh -2%, Shiga toxin inh 13, Pf growth 48h -13% and HCMV inh -24.
Screening CC1Sc2ccc(S(=O)(=O)CCC(=O)NC(C)c3ccccc3)cc2NC1=O (configuration not stated) returned CHX counter -2, HCV inh inconclusive, Shiga toxin inh -4, Pf growth 48h -7%, HCMV inh 18 and Pf growth 96h 3%.
Screening C/C(=N\NC(=O)C(C)Oc1ccc([N+](=O)[O-])cc1)c1ccccn1 (configuration not stated) returned CHX counter -3, HCV inh inconclusive, Shiga toxin inh -7, Pf growth 48h inconclusive, HCMV inh -104* and Pf growth 96h 2.1µM*.
Screening CCOc1ccc(NC(=O)CSc2nnc(Cc3csc(C)n3)o2)cc1 returned CHX counter -1, HCV inh 9%, Shiga toxin inh -2, Pf growth 48h 3%, HCMV inh 17 and Pf growth 96h 4%.
COc1ccccc1-c1c(C)c(C)nc(N)c1C#N was read as CHX counter 6, HCV inh 13%, Shiga toxin inh 15, Pf growth 48h 0% and HCMV inh -72*.
For COc1ccc(CN2C(=O)C(C)Nc3ncnc(N4CCN(c5ccccc5)CC4)c32)cc1 (configuration not stated) the results were HCV inh -26% and HCMV inh -13.
Screening COc1ccccc1NC(=O)CN1CCN(CC(=O)Nc2ccc(F)cc2)CC1 returned CHX counter -3, HCV inh inconclusive, Shiga toxin inh -5, Pf growth 48h inconclusive, HCMV inh 15 and Pf growth 96h inconclusive.
`COc1cccc2sc(N(CCCN(C)C)C(=O)c3ccc(S(=O)(=O)N4CCCc5ccccc54)cc3)nc12` gave CHX counter -2, HCV inh 14µM*, Shiga toxin inh -12, Pf growth 48h 10µM*, HCMV inh -71* and Pf growth 96h inconclusive.
Screening O=C(NCCCc1ccccc1)Nc1cccc(Cl)c1 returned CHX counter 35*, HCV inh -19%, Shiga toxin inh 24*, Pf growth 48h inconclusive, HCMV inh -23 and Pf growth 96h 11%.
`O=C(N/N=C1\CCc2ccccc21)c1ccccc1O` gave CHX counter 49*, HCV inh 6%, Shiga toxin inh 80*, Pf growth 48h 11%, HCMV inh -27 and Pf growth 96h -3%.
`O=C(O)/C=C/C(=O)Nc1ccc(O)cc1` gave CHX counter 12, HCV inh 12%, Shiga toxin inh 2, Pf growth 48h 41%, HCMV inh -11 and Pf growth 96h 10µM*.
`COc1ccc(/C=C/c2c(-c3ccc(OC)cc3)oc3ccc(-c4ccc(OC)cc4)cc23)cc1` gave CHX counter -1, HCV inh -7%, Shiga toxin inh -7, Pf growth 48h 8%, HCMV inh inconclusive and Pf growth 96h inconclusive.
Screening Cc1ccc(OCCNc2ccc(S(=O)(=O)N3CCCC3)cn2)cc1 returned HCV inh -11%, Pf growth 48h -29%, HCMV inh 5 and Pf growth 96h -6%.
Cn1c(CNc2cccc(C(F)(F)F)c2)n[nH]c1=S was read as CHX counter -3, HCV inh 8%, Shiga toxin inh 16, Pf growth 48h 28%, HCMV inh -1 and Pf growth 96h inconclusive.
`COc1cc(/C=C(\C#N)c2nc3ccccc3[nH]2)cc(Br)c1OCc1ccc(F)cc1` gave CHX counter 11, HCV inh inconclusive, Shiga toxin inh -6, Pf growth 48h 3.7µM*, HCMV inh -24 and Pf growth 96h 2.1µM*.
Screening O=C(Nc1ccc(F)cc1)Nc1ccc(S(=O)(=O)N2CCCC2)cc1 returned HCV inh -4%, Pf growth 48h 13µM*, HCMV inh -32 and Pf growth 96h 7.4µM*.
`Cc1nn(C)c(C(=O)N/N=C/c2ccc(Br)cc2)c1Cl` gave CHX counter -3, HCV inh 15%, Shiga toxin inh -1, Pf growth 48h 26%, HCMV inh -35 and Pf growth 96h 25%.
For CCOC(=O)N1CCN(C(=O)c2ccc(CS(=O)Cc3ccc(C)cc3)o2)CC1 (configuration not stated) the results were CHX counter -2, HCV inh 0%, Shiga toxin inh 6, Pf growth 48h 12%, HCMV inh -3 and Pf growth 96h inconclusive.
Screening COc1ccc(NC(=O)c2cccc(S(=O)(=O)N3CCCCC3)c2)c(OC)c1 returned CHX counter -2, HCV inh -20%, Shiga toxin inh -4, Pf growth 48h -2%, HCMV inh -69* and Pf growth 96h 2.9µM*.
COc1ccc(C(=O)c2sc(Nc3ccc(NC(C)=O)cc3)nc2C)cc1 was read as CHX counter 0, HCV inh -17%, Shiga toxin inh 12, Pf growth 48h 20%, HCMV inh -25 and Pf growth 96h inconclusive.
For CCNC(=S)Nc1cc(-c2ccc(Cl)cc2)[nH]n1 the results were CHX counter 24*, HCV inh inconclusive, Shiga toxin inh 8, Pf growth 48h 32%, HCMV inh -33 and Pf growth 96h 51%.
Screening O=c1c2ccccc2cnn1-c1nc2ccccc2[nH]1 returned CHX counter -10, HCV inh 9%, Shiga toxin inh -35, Pf growth 48h -31%, HCMV inh -92* and Pf growth 96h -41%.
For Cc1nc(-c2ccc(Cl)cc2)sc1CCNC(=O)c1cccs1 the results were HCMV inh 24.
`Cc1nc2ccc(NC(=O)/C=C/C(=O)O)cc2nc1C` gave CHX counter 25, HCV inh 20%, Shiga toxin inh 45, Pf growth 48h -7%, HCMV inh 3 and Pf growth 96h inconclusive.
`Cc1ccc(NC(=O)Nc2cccs2)nc1` gave CHX counter 38*, HCV inh 5%, Shiga toxin inh 94*, Pf growth 48h 128% and HCMV inh 29.
